# In the library only some 3.3% were active in any assay of this set; here they are far more common.
# Sm TGR block: S. mansoni TGR enzyme inhibition; Q962Y6; purified TGR, DTNB reduction, TNB absorbance 405 nm; Potency, µM (highest dose often 114 µM), inactives show top-dose activity change, negative = inhibition, most hits filed as inhibitors; hit rate 3% among 360,000; AID 485364; note: nearly all actives have a fitted effect of over 60% in size
#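 TGR 20 nM + NADPH 100 uM (dispensed conc.), cpd preinc 15 min RT; start with NADPH (500 uM addition) then DTNB (15 mM addition). Kinetic TNB absorbance, 405 nm filter. Four-parameter Hill fit across titration.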
# AmpC detergent: AmpC beta-lactamase inhibition with detergent present | P00811 | AmpC hydrolysis of nitrocefin, absorbance 480 nm, 0.01% Triton | Potency, µM (highest dose often 114 µM), without a hit: at the top dose activity change, negative = inhibition, usual class: inhibitors | hit rate 0.041% among 370,000 | AID 485294;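 note: 0% = no-compound wells and -100% = no-enzyme wells; nearly all actives have a fitted effect of over 25% in size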
# Target sequence (P00811 whole entry, looked up): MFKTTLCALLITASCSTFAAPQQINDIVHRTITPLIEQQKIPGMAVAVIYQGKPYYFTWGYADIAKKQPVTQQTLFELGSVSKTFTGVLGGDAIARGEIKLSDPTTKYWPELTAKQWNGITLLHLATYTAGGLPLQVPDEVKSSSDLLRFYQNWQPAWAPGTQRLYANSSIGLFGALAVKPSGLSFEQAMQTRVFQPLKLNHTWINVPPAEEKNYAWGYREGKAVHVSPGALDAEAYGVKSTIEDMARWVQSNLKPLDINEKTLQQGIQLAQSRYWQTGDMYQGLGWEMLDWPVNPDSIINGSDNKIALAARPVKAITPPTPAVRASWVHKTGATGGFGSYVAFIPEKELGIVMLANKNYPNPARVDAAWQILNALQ
#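 AmpC (5.3 nM in the dispensed reagent) in 20 mM phosphate pH 7.0 with 0.01% (detergent screen) or 0.0001% Triton X-100 was preincubated with compounds for 15 min at room temperature. Nitrocefin was then added from an 800 uM solution, and hydrolysis was followed at 480 nm.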
# AmpC inh no detg: blocks E. coli AmpC beta-lactamase in detergent-free assay; P00811; AmpC nitrocefin hydrolysis, absorbance 480 nm, 0.0001% Triton; Potency, µM (titrated, usually from 57.1 µM), inactives show at the highest dose activity change, negative = inhibition, hits mostly inhibitors; hit rate 0.52% among 330,000; AID 485341;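 note: plate controls were no compound for no effect and no enzyme for full effect; nearly all actives have a fitted effect of over 20% in size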
#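 20 mM phosphate pH 7.0 + 0.01% (detergent screen) or 0.0001% Triton X-100; 5.3 nM AmpC reagent; cpd preinc 15 min RT; nitrocefin (800 uM stock) to start; A480 q20 s × 4 min; Activity was normalised to no-enzyme and no-compound control wells.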
# * = called active by the depositor; ? = inconclusive; . = not tested or not shown; [ ] = remark or other dose. Calls come from the whole dose curve; as a rule, active = well fitted curve in the direction sought with a large enough effect; inconclusive = small, poorly fitted or top-dose-only effect, or another doubt; inactive = no such curve, though single readings can be large; an effect the other way counts as inactive or inconclusive. Unless noted, % is set by controls: 0 for no effect and ±100 for the full control effect; potency is the fitted concentration of half-maximal effect.
SMILES,Sm TGR block,AmpC detergent,AmpC inh no detg
Cc1cc(C)c2c(c1)C1C=CCC1C(c1ccc(S(=O)(=O)N3CCOCC3)cc1)N2 (configuration not stated),1.6µM*,-7%,26%
CC(=O)c1cccc(NC(=O)CCc2c(C)nc3nc(CN)nn3c2C)c1,-2%,14%,.
CCCn1c(N)c(C(=O)CN(C)CC(=O)Nc2c(Cl)cccc2Cl)c(=O)[nH]c1=O,-12%,0%,-20%
COc1cc(C(C(=O)NC2CCCC2)N(CCO)C(=O)Cn2nnc(-c3ccc(C)o3)n2)ccc1O (configuration not stated),45µM*,-2%,-13%
CCOc1ccccc1NC(=O)c1c(NCc2ccc(C)o2)sc2c1CCC(C)C2 (configuration not stated),4%,2%,.
CCC(C#CCN1CCCCC1)(CC)OCCC#N,0%,-10%,4%
O=C1C=C(c2ccccc2)C(=O)N1Nc1ccccc1,14µM*,9%,-31%
CC1CCN(CC(=O)N2CCc3ccccc32)CC1,3%,0%,-17%
CC(/C=C/c1ccco1)=N/NC(=O)c1ccc(C)nc1,45µM*,7%,-16%
O=C(/C=C/Nc1ccccc1)c1ccccc1,98%,5%,-13%
CCCn1ccc2c(OCC(=O)Nc3ccc(OC)c(OC)c3)cccc2c1=O,-2%,1%,.
CCOC(=O)[C@@H]1[C@H]2COc3cc(OC)ccc3[C@@H]2N2C(=O)N(c3ccccc3)C(=O)[C@]12C,.,.,-3%
COc1ccc(C)cc1NCc1cccc(OC)c1OC,-8%,1%,-9%
COc1ccc(Cn2c(-c3ccco3)nc3oc4ccccc4c(=O)c3c2=O)cc1,1%,1%,-20%
Cc1ccc(N2C(=O)[C@@H]3[C@H](C2=O)[C@H]2C=CC=NN2[C@@H]3C(=O)Nc2ccccc2)cc1,?,1%,16%
Cc1ccc(/C=C/C(=O)NC2CCCCCCC2)o1,2.5µM*,-11%,-41%
C/C(CCN1CCc2nc(-c3ccccc3)c(-c3ccccc3)cc2C1)=N\O[C@@H](C)c1cn([C@H](CO)Cc2ccccc2)nn1,-19%,?,231%
COc1cc(C(=O)O/N=C2\C=CC(=O)C=C2C)cc(OC)c1OC,3.2µM*,?,-16%
CCOc1ccc(NC(=O)C2Cc3ccccc3N2C(=O)c2ccccc2)cc1 (configuration not stated),50µM*,?,.
Cn1c(=O)oc2cc(NC(=O)CCl)ccc21,10µM*,-3%,-4%
Cc1ccc(Cn2cccc2C2=NC(C)(C)CO2)cc1,8%,1%,.
COCc1ccc(-c2ccc3c(c2)c(C#Cc2ccsc2)c(-c2cc(OC)cc(OC)c2)n3C)cc1,-2%,5%,-17%
Cc1ccc(C(=O)Nc2ccccc2C(=O)Nc2ccccn2)cc1Cl,1%,?,-10%
O=C(Nc1ccc(F)cc1F)c1ccc(-c2ccccc2)s1,-1%,18%,.
O=S1(=O)CC2NC(=S)N(c3cccc(Br)c3)C2C1 (configuration not stated),7%,-1%,-10%
SMILES,Sm TGR block,AmpC detergent,AmpC inh no detg
CCN1C(=NCCc2ccc(Br)cc2)N[C@@H](c2ccccc2)[C@H](C(=O)OC)[C@H]1C,-1%,-9%,47%
CC(=O)c1ccc(-n2c(CCC(=O)O)ccc2-c2ccc(C)cc2)cc1,18µM*,-2%,-8%
C#CC(=O)N(c1cc(OC)ccc1OC)C(C(=O)NC1CCCC1)c1cccs1 (configuration not stated),?,-1%,19%
CCc1oc(C(=O)O)cc1CN(CC)CC,6%,?,.
O=C(N/N=C/c1ccc(-c2cccc(C(F)(F)F)c2)o1)c1cccc(F)c1,-20%,-1%,-35%
Clc1cc(Br)ccc1NCc1cccnc1,-9%,0%,5%
COc1ccc(C(C)=O)cc1COC(=O)CCC(=O)c1cccs1,.,.,-16%
Cc1cccc2cc(CN(CC3CCCO3)C(=O)c3ccco3)c(=O)[nH]c12 (configuration not stated),35µM*,-1%,-6%
CCN(CC(=O)Nc1cc(Cl)ccc1C)C(=O)COc1ccccc1F,-10%,?,-7%[11.4 µM]
Cc1ccccc1-c1nc(CS(=O)CC(=O)NCc2ccccc2)c(C)o1 (configuration not stated),22µM*,?,42%
CCOC(=O)C(N)CSC1CC(=O)N(CCc2ccccc2)C1=O (configuration not stated),8.9µM*,-7%,3%
O=C(NC(=S)Nc1nc2c(s1)CCCC2)c1ccccc1,-16%,?,-15%
COc1ccc(-c2nn(-c3ccccc3)cc2/C=C/C(=O)NCCCn2ccnc2)cc1OC,6%,0%,207%
S=C(Nc1nc2c(s1)CCCC2)NC1CC1,2.5µM*,?,-40%
COc1cc(CN(C)Cc2ccccc2)cc(OC)c1O,11µM*,1%,25%
Cc1[nH]nc2c1C(Cc1ccccc1)C(C#N)=C(N)O2 (configuration not stated),20µM*,-3%,-18%
O=C1NC[C@@H](c2ccccc2)OC(=O)[C@@H](Cc2ccc(F)cc2)CC/C=C/C[C@@H]1CC(=O)N(CCO)Cc1ccccc1,.,.,236%
CCCCN=Cc1c(C)[nH]n(-c2ccccc2)c1=S,0%,3%,29%
COc1ccc(-n2c(Cc3ccccc3)nnc2SCc2nc(-c3cccs3)no2)cc1,1%,-7%,.
COCCn1c(C)cc(O)c(C(c2ccccc2)N2CCCCC2)c1=O (configuration not stated),-3%,10%,.
Cc1ccc(-n2c(C)nnc2SCC(=O)N2CCOCC2)cc1,-21%,-6%,1%
COCCn1c(SCC(=O)Nc2cc(C)on2)nnc1-c1ccccc1,-16%,?,-28%
Cc1ccc(-c2[nH]c3c(c2-c2c(-n4cccc4)n(C)c(=O)[nH]c2=O)c(=O)[nH]c(=O)n3C)cc1,-7%,2%,.
Cc1cccc(Cn2ncc(Cl)c(Cl)c2=O)c1,0%,-2%,-9%
